Results taken from PMC7883291.

Legend:
Assay in all cases: cross-link between two proteins; cross-linking mass spectrometry
[1] = biological target: Cytochrome b-c1 complex subunit 2, mitochondrial (UniProt P23004)
[2] = biological target: NADH dehydrogenase [ubiquinone] 1 alpha subcomplex subunit 1 (UniProt Q02377)
[3] = biological target: NADH dehydrogenase [ubiquinone] 1 alpha subcomplex subunit 13 (UniProt Q95KV7)
[4] = biological target: NADH dehydrogenase [ubiquinone] 1 alpha subcomplex subunit 7 (UniProt Q05752)
[5] = biological target: NADH dehydrogenase [ubiquinone] 1 beta subcomplex subunit 11, mitochondrial (UniProt Q8HXG5)
[6] = biological target: NADH dehydrogenase [ubiquinone] 1 beta subcomplex subunit 4 (UniProt P48305)
[7] = biological target: NADH dehydrogenase [ubiquinone] iron-sulfur protein 4, mitochondrial (UniProt Q02375)
NADH dehydrogenase [ubiquinone] iron-sulfur protein 4, mitochondrial, sequence (Q02375 whole entry): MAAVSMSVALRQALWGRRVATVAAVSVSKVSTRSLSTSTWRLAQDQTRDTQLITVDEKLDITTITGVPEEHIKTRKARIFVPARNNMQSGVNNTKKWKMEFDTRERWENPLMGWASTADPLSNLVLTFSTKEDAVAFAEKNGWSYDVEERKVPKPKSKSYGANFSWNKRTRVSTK

Cytochrome b-c1 complex subunit 2, mitochondrial, sequence (P23004 whole entry, one chain of several): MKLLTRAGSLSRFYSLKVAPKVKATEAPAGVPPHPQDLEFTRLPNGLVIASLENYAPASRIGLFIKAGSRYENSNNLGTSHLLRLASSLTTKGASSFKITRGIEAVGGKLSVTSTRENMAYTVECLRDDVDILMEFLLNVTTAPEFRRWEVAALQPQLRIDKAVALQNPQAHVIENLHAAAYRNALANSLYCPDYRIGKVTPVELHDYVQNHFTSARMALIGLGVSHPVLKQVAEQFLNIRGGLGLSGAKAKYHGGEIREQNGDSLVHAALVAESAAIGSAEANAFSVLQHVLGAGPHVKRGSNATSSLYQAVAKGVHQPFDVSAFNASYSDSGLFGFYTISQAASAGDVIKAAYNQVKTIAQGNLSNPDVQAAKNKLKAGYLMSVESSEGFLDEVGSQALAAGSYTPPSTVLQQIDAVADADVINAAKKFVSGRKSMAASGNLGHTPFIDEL
NADH dehydrogenase [ubiquinone] 1 beta subcomplex subunit 11, mitochondrial, sequence (Q8HXG5 whole entry, one chain of several): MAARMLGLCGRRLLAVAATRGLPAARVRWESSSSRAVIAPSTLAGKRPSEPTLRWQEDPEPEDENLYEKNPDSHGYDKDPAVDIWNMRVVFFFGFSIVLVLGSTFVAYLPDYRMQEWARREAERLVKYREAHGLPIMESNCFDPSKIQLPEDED
NADH dehydrogenase [ubiquinone] 1 alpha subcomplex subunit 6, Q02366, sequence (Q02366 whole entry, one chain of several): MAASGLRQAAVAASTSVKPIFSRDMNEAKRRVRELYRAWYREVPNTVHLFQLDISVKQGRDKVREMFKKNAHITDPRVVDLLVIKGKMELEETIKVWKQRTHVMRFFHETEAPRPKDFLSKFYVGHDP
NADH dehydrogenase [ubiquinone] 1 beta subcomplex subunit 4, sequence (P48305 whole entry, one chain of several): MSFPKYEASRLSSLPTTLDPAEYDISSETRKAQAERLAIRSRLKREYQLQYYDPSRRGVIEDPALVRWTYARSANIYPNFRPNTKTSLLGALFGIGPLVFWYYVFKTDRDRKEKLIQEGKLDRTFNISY
NADH dehydrogenase [ubiquinone] 1 alpha subcomplex subunit 1, sequence (Q02377 whole entry, one chain of several): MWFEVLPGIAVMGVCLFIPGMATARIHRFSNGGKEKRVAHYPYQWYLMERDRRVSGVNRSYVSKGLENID
NADH dehydrogenase [ubiquinone] 1 alpha subcomplex subunit 7, sequence (Q05752 whole entry, one chain of several): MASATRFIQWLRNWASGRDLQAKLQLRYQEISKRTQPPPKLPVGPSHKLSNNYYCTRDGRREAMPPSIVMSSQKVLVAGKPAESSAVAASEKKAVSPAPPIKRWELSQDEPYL
NADH dehydrogenase [ubiquinone] 1 alpha subcomplex subunit 13, sequence (Q95KV7 whole entry, one chain of several): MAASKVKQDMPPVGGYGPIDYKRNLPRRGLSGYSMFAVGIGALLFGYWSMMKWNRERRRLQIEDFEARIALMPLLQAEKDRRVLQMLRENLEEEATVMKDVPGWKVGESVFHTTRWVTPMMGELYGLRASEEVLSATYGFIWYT

Cytochrome b-c1 complex subunit 7, P00129
listed as a hit [1]: yes

Cytochrome c1, heme protein, mitochondrial, P00125
listed as a hit [1]: yes

NADH dehydrogenase [ubiquinone] 1 alpha subcomplex subunit 8, P42029
listed as a hit [2]: yes

NADH dehydrogenase [ubiquinone] iron-sulfur protein 5, Q02379
listed as a hit [3]: yes

NADH dehydrogenase [ubiquinone] 1 alpha subcomplex subunit 5, P23935
listed as a hit [4]: yes

NADH dehydrogenase [ubiquinone] 1 beta subcomplex subunit 8, mitochondrial, Q02372
listed as a hit [5]: yes

NADH dehydrogenase [ubiquinone] 1 beta subcomplex subunit 9, Q02369
listed as a hit [5]: yes

Cytochrome b-c1 complex subunit 1, mitochondrial, P31800
listed as a hit [6]: yes

NADH dehydrogenase [ubiquinone] 1 alpha subcomplex subunit 6, Q02366
listed as a hit [7]: yes

NADH dehydrogenase [ubiquinone] iron-sulfur protein 3, mitochondrial, P23709
listed as a hit [7]: yes
